The list shows a part of the results. Where a call stands in place of a potency, no number is given. Active and inactive are the calls of the source.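 Rule for the calls: active = compounds giving a full or partial concentration-response curve, as inhibitors or activators; inconclusive = weak, top-dose-only or unclear curve responses; inactive = no response at any tested dose.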

The target of the assay is Pyruvate kinase (Leishmania mexicana) (UniProt Q27686). Nature of the assay: Confirmation Assay for Inhibitors of Leishmania Mexicana Pyruvate Kinase (LmPK). Conditions: purified LmPK, Kinase-Glo ATP luminescence, 1 h; series mostly up to 57.5 µM. The text has this: NIH Chemical Genomics Center [NCGC] Malcolm Walkinshaw, Hugh Morgan, Linda Gilmore University of Edinburgh, UK MLPCN Grant: 1 R03 MH085697-01 NCGC Assay Overview: Pyruvate kinase (L. Mexicana) (LmPK) enzyme was supplied as a highly purified (>95% pure) sulphate-free preparation from University of Edinburgh, UK and assayed for its ability to generate ATP from ADP using phosphoenolpyruvate (PEP) as a substrate. ATP generation was detected in a coupled reaction by luciferase-mediated luminescence, an ATP-dependent process. […] The enzyme was assayed at an intermediate level of activity to screen for both inhibitors and activators.
Chain of Pyruvate kinase (Leishmania mexicana) (Q27686 whole entry, looked up): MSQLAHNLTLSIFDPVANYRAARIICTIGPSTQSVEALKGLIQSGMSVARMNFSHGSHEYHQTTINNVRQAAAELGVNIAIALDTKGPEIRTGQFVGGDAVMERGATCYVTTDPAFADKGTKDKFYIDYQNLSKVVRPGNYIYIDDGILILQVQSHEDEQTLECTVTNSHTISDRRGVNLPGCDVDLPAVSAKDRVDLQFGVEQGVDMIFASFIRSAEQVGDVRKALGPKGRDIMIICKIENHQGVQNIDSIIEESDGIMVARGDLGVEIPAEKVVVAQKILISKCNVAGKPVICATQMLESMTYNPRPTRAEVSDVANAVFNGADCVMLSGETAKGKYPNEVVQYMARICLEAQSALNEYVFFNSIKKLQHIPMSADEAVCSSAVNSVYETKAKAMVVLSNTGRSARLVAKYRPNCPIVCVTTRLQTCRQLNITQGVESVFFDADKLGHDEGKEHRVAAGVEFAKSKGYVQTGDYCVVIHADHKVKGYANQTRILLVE
NCGC Assay Protocol Summary: Three uL of enzyme mix (kept on ice) in assay buffer (50 mM Imidazole pH7.2, 50 mM KCl, 7 mM MgCl2, 0.01% Tween 20, 0.05% BSA) containing PEP (0.5 mM final concentration) and LmPK (0.1 nM final concentration) was dispensed into white solid bottom 1,536 well microtiter plates. 23 nL of compound were delivered by a pin tool and 1 uL of ADP mix in assay buffer (r.t; 0.1 mM final ADP concentration) was added. Plates were incubated at room temperature for 1 hour. Two uL of detection mix (Kinase-Glo, Promega; at 4 degree Celsius protected from light) was added and luminescence read by a ViewLux (Perkin Elmer) at 1 second exposure/plate. Data were normalized to the uninhibited and AC100 inhibition (no enzyme). To monitor activation, the first column contained a five-fold concentration of LmPK (0.5 nM).
In general terms: In Kinase-Glo more light means more ATP remaining.
For the compound `Cn1cc(CN2CCCCC2c2ccccn2)c(-c2ccc3c(c2)OCCO3)n1` (configuration not stated), the Potency result was “inactive”.

With `COCCN(C(=O)c1ccco1)c1nnc(-c2ccc(OC)cc2)s1`, the Potency result was “inactive”.

Take `COc1ccc(-c2cn3ccc(C)cc3n2)cc1`: the Potency is 9.19 µM (active).

Consider `CC(=O)N(C1=C(Cl)C(=O)c2ccccc2C1=O)c1ccc(C(=O)O)cc1`, for which the Potency was 2.59 µM (active).

With `CN1CC(c2ccccc2)C2(COc3ccccc3C2=O)C12C(=O)Nc1ccccc12` (configuration not stated), the Potency entry is “inactive”.

On to `COc1ccc(C(=O)C[n+]2ccc(N)c(C)c2C)cc1`, for which the Potency result is “inactive”.

For the compound `COc1ccc(-c2cc(C(F)(F)F)nc(NCc3cccnc3)n2)cc1`, the Potency result is “inactive”.

Source of the values: PubChem BioAssay AID2559 (National Center for Advancing Translational Sciences (NCATS), 2010).
